CXXC DNA block – blocks binding of human MLL CXXC domain to DNA. Potency, µM (titrated, usually from 115 µM), usual class: inhibitors. MLL-CXXC / FITC-HOXA9 DNA fluorescence polarization. Q03164. AID 2662. hit rate 0.037% among 290,000; active = well fitted inhibition curve with a large enough effect in the polarisation, with a control signal flat, not every such curve was filed as active; inconclusive = small, poorly fitted or top-dose-only effect, or effect the other way, or a change in a side signal; inactive = no such curve, though single readings can be large or run the other way; the % refers to the polarisation
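Fluorescence polarization: 7 uM MLL-CXXC (stock) preincubated 5 min with compounds, then 50 nM fluorescein-HOX-A9 DNA (stock) added; 30 min ambient. Buffer 50 mM Tris-HCl pH 7.5, 50 mM NaCl, 1 mM DTT, 0.05% BSA.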
CBFb-RUNX1 inh – CBF-beta/RUNX1 interaction disruption. AlphaScreen CBFb-His/RUNX1-biotin binding, biochemical. 230,000 tested, under 10 active. AID 1477. Potency, µM (top dose mostly 59.8 µM), usual class: inhibitors. Q01196+Q13951; active = well fitted curve in the direction sought with a large enough effect; inconclusive = small, poorly fitted or top-dose-only effect, or effect the other way, or another doubt; inactive = no such curve, though single readings can be large or run the other way
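Interaction loss through any mechanism counts as activity. Pre-formed complex of His-CBF-beta and biotin-RUNX1 (30 nM apiece) is incubated with compound 15 min, then with 50 ng nickel and 50 ng streptavidin beads for 90 min before AlphaScreen detection.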
Menin MLL FP FL – menin-MLL binding inhibition, fluorescein peptide | Fluorescence polarization, fluorescein-MLL peptide displacement from menin | FP activity change, % at 61.4 µM | 290,000 tested, under 10 active | AID 1766; active = well fitted curve in the direction sought with a large enough effect in the polarisation, not every such curve was filed as active; inconclusive = small, poorly fitted or top-dose-only effect, or effect the other way, or a change in a side signal; inactive = no such curve, though single readings can be large or run the other way; the % refers to the polarisation
Menin-MLL TR inh – displaces Texas Red mutant MLL peptide from human menin; O00255; Menin + Texas Red MLL mutant peptide, fluorescence polarization; Potency, µM (series often up to 61.6 µM), hits mostly inhibitors; hit rate 0.23% among 270,000; AID 1768; active = well fitted inhibition curve with a large enough effect in the polarisation, with a control signal flat, not every such curve was filed as active; inconclusive = small, poorly fitted or top-dose-only effect, or effect the other way, or a change in a side signal; inactive = no such curve, though single readings can be large or run the other way; the % refers to the polarisation
Target sequence (O00255 whole entry, looked up): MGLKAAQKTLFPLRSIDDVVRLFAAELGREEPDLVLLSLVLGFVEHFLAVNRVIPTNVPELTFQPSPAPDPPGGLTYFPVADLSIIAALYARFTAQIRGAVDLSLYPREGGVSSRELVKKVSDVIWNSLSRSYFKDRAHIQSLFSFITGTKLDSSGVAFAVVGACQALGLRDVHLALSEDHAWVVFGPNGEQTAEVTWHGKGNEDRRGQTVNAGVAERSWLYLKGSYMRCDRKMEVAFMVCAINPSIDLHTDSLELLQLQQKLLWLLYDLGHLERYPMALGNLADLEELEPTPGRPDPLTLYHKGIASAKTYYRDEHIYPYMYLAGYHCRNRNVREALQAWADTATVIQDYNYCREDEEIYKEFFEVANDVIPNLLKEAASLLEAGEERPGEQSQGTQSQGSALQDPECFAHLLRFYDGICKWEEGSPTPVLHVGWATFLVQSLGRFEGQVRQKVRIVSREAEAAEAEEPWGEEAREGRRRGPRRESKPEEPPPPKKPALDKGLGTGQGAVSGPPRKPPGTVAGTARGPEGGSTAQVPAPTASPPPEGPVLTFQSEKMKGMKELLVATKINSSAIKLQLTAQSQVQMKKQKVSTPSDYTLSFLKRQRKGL
Lamin A splicing – modulators of lamin A splicing; HeLa LMNA splicing GFP/RFP minigene ratio, 48 h; Potency, µM (series often up to 46.1 µM), hits mostly inhibitors; hit rate 0.01% among 200,000; active = well fitted inhibition curve with a large enough effect in the signal ratio, with a control signal flat, not every such curve was filed as active; inconclusive = small, poorly fitted or top-dose-only effect, or effect the other way, or a change in a side signal; the % refers to the signal ratio
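S3 HeLa cells stably expressing lamin A-EGFP splicing minigene plus DsRed2, 600 cells/well, 48 h compound exposure at 37C. Laser-scanning cytometry; analysed as GFP (500-530 nm)/RFP (575-640 nm) total intensity ratio; 0.5% DMSO vehicle.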
A number is an active result; n = inactive; u = inconclusive; x = not tested or not shown; [ ] = another dose, or the depositor's remark. Shown is part of a subset that was picked to be rich in hits.

SMILES	CXXC DNA block	CBFb-RUNX1 inh	Menin MLL FP FL	Menin-MLL TR inh	Lamin A splicing
CN(C)c1ncc2nc(-c3ccccc3)c(=O)n(CCC#N)c2n1	x	x	u	28.2µM	n
CC1(C)CC(NC(=O)c2ccccc2)CC(C)(C)N1	n	x	n	n	x
C[C@H]1[C@@H](OC(=O)CCC(=O)O)OC2OC3(C)CC[C@H]4[C@H](C)CC[C@@H]1[C@@]24OO3 (some centres not stated)	n	x	n	n	x
O=C(/C=C/c1ccc(O)cc1)OC[C@H]1O[C@@H](Oc2c(-c3ccc(O)cc3)oc3cc(O)cc(O)c3c2=O)[C@H](O)[C@@H](O)[C@@H]1O	x	n	n	n	x
Clc1ccc(Oc2ncnc3oc(-c4ccccc4)cc23)cc1	n	n	n	10µM	n
Oc1ccc(NCc2ccc(OCc3ccccc3)cc2)cc1	n	x	u	u	x
COc1cc(CNc2ccc(N3CCCC3)cc2)cc(Cl)c1OC	n	n	n	28.2µM	x
COc1cccc2nc(-c3cccs3)nc(NN3C(=O)C=C(C)C3=O)c12	x	n	n	n	x
CNC(=O)Cn1ncc2c(C)n(Cc3ccc(C)cc3)c(C)c2c1=O	n	n	n	n	n
O=C(O)c1cccc(N2C(=O)c3cc([N+](=O)[O-])cc4cc([N+](=O)[O-])cc(c34)C2=O)c1	31.6µM	x	n	u	x
c1ccc(-c2[nH]ncc2-c2ccnc3ccccc23)nc1	x	u	n	n	x
CO[C@@H]1[C@@H](OC2OC(C)C(OC3CC(C)(O)C(OC(=O)CC(C)C)C(C)O3)C(N(C)C)C2O)[C@@H](CC=O)C[C@@H](C)C(=O)/C=C\C2O[C@H]2C[C@@H](C)OC(=O)C[C@H]1OC(C)=O (some centres not stated)	n	x	n	n	x
Cc1c2cnn(CC(=O)Nc3c(F)c(F)cc(F)c3F)c(=O)c2c(C)n1Cc1ccccc1F	n	n	u	12.6µM	x
CCOc1cc(/C=C2\C(=O)NN(c3ccccc3)C2=O)cc([N+](=O)[O-])c1O	u	n	n	u	x
O=C(Cn1c(=O)oc2cc(S(=O)(=O)N3CCCC3)ccc21)NC1CCCc2ccccc21 (configuration not stated)	n	n	n	31.6µM	u
CCOc1ccccc1CNc1ccc(O)cc1	n	u	n	28.2µM	x
CCOC(=O)c1sc(NC(=O)CN2C(=O)c3cccc4cccc(c34)C2=O)nc1C	n	n	n	3.98µM	n
CC1(C)CC(Nc2ccc(Nc3ccccc3)cc2)CC(C)(C)N1	n	u	n	20µM	u
O=C(Cn1c(=O)oc2cc(S(=O)(=O)N3CCCC3)ccc21)Nc1ccc(C(F)(F)F)cc1	n	n	n	25.1µM	n
Oc1ccc(NCc2ccccc2OCc2ccccc2F)cc1	n	u	n	u	n
O.O.[Mn].[Mn].[Mn].[OH-].[OH-]	x	n	n	n	x
CCOc1cc(CNc2ccc(N3CCCC3)cc2)cc(Cl)c1OC	n	u	n	u	u
CCN(CC)c1ccc(N=Cc2ccccc2[N+](=O)[O-])cc1	n	n	n	17.8µM	u
CCOc1cccc(CNc2ccc(O)cc2)c1OCc1ccc(Cl)cc1	n	n	n	31.6µM	n
CN(C)c1ccc(NC(=O)N2CCOCC2)cc1	n	n	n	20µM	n
SMILES	CXXC DNA block	CBFb-RUNX1 inh	Menin MLL FP FL	Menin-MLL TR inh	Lamin A splicing
O=C(COC(=O)CCC1CCCC1)Nc1nc2c(F)c(F)c(F)cc2s1	n	n	n	25.1µM	n
O=C1C2=CC[C@H]3C(=O)N(C[C@@H]4CCCO4)C(=O)[C@@H]3[C@@H]2[C@H](O)[C@@H]2O[C@H]12	x	n[13.1 µM]	n[11.7 µM]	n[11.7 µM]	x
COc1cc2c(cc1O)CCN[C@@]21CS[C@H]2c3c(OC(C)=O)c(C)c4c(c3C(COC1=O)N1C2C2c3c(cc(C)c(OC)c3O)CC([C@@H]1O)N2C)OCO4 (some centres not stated)	n	x	n	n	x
CCn1c(C)nc2cc(-c3nc4n(n3)Cc3ccccc3-4)ccc21	n	n	n	28.2µM	n
CCCCNC(=O)CC(C(=O)N1CCc2ccccc21)n1ccnc1 (configuration not stated)	n	n	n	n	n
CC1=C[C@@H](O)CC(C)(C)[C@@H]1/C=C/C(C)=C/C=C/C(C)=C/C=C/C=C(C)/C=C/C=C(C)/C=C/C1=C(C)C[C@H](O)CC1(C)C	n	x	n	n	x
CCCOC(C(=O)OC1CCN(C)CC1)(c1ccccc1)c1ccccc1	n	x	n	n	x
CCc1ccc(CNc2ccc(O)cc2)cc1	n	n	n	35.5µM	n
